Data on 105 molecules can be found in PubChem BioAssay AID624202 (National Center for Advancing Translational Sciences (NCATS), 2012).

SMILES strings stand for the structures. In all, about 380,000 compounds went through this assay and about 4,000 (1.1%) were called active. Where a call stands in place of a potency, no number is given. Inconclusive results (about 3%) are left out. Calls come from the whole dose curve; as a rule, active = well fitted activation curve with a large enough effect; inconclusive = small, poorly fitted or top-dose-only effect; inactive = no such curve, though single readings can be large or run the other way. The full list was thinned out, with actives kept by preference.
Potency is the fitted concentration of half-maximal effect.

This assay is described as follows: qHTS Assay to Identify Small Molecule Activators of BRCA1 Expression. Note: nearly all actives have a fitted effect of over 80% in size. The note with it: MCF7-BRCA1-FFLuc reporter, luminescence, 48 h; series mostly up to 46.1 µM. The method, boiled down: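 Compounds are tested at multiple concentrations on MCF7 BRCA1-luciferase reporter cells seeded at 2000 per well; after 48 h, a single luminescence end-point is taken and curves fitted to the normalized data.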
In general terms: In qHTS, concentration-response curves come from the screen itself.
Take `C=C1C=C(C(F)F)n2ncc(C(=O)NCCc3ccccc3OC)c2N1`: the Potency entry was “inactive”.
In the case of `COc1ccc(S(=O)(=O)N(C)C)cc1NC(=O)COC(=O)c1n[nH]c2ccccc12`, the Potency entry was “inactive”.
As for `N#Cc1ccccc1NC(=O)c1cccc(COc2ccc(Cl)cc2Cl)c1`, the entry is “inactive”; as for `O=C(NC(=S)Nc1ccc(Br)cc1F)C1CCCCC1`, “inactive”.
`CCCCOC(=O)Nc1nnc(CC(=O)NCc2ccccc2)s1`: the Potency result is “inactive”.
In the case of `COc1ccc(-n2c(C)nc3c(cnn3-c3ccc(F)cc3)c2=O)cc1`, the Potency entry is “inactive”.
Regarding `Cc1ccc(C)c(CN2C(=O)c3ccccc3S(=O)c3ccc(C(=O)N4CCOCC4)cc32)c1` (stereo not given), the Potency result is “inactive”.
In the case of `CC(=O)Nc1ccc(NC(=O)CN2CCCC(C)C2)c(Cl)c1` (stereo not given), the Potency was 11.2 µM (active).
To `COc1ccc(C2CC(c3ccccc3)=NN2C(=O)c2ccc(Cl)c([N+](=O)[O-])c2)cc1` (stereo not given) belongs “inactive”; to `COc1ccc2c(c1)c(N1CCCC1=O)c(C(=O)Nc1ccc(OC)c(Cl)c1)n2C`, “inactive”.
As for `O=C(NC1CCCC1)C(=O)c1c[nH]c2ccccc12`, the Potency was 11.2 µM (active).
On to `CN(C)Cc1c(O)ccc2c(=O)c(-c3ccccc3Cl)coc12`, for which the Potency result was “inactive”.
On to `O=C(NCCc1ccccc1)C1CC1`, for which the Potency entry is “inactive”.
As to `S=C(Nc1cccc(Cl)c1)Nc1ccc2c(c1)OCCO2`, the Potency was 11.2 µM (active).
As to `Cc1cnc(C(=O)OCC(=O)N2CCc3ccccc32)cn1`, the Potency result is “inactive”.
Consider `O=C(COC(=O)c1ccccc1C(=O)c1ccccc1)c1ccco1`, for which the Potency result is “inactive”.
As for `CC(=O)Nc1cccc(/C(C)=N/NC(=O)c2c(-c3ccccc3Cl)noc2C)c1`, the Potency entry is “inactive”.
Consider `CC1CC(C)CN(c2oc(-c3ccc(OCc4ccc(Cl)cc4)cc3)nc2C#N)C1` (stereo not given), for which the Potency entry was “inactive”.
On to `Cc1ccc(NC(=O)c2cc3ccccc3o2)cc1`, for which the Potency was 12.6 µM (active).
With `Cc1ccc(-n2c(SCC(=O)N3CCC(C(=O)O)CC3)nc3ccccc3c2=O)cc1C`, the Potency was 4.47 µM (active).
Turning to `O=C(CN1CCCCCC1)Nc1ccc(Br)cc1Br`, the Potency is 5.62 µM (active).
In the case of `COc1ccc2c(c1)CCc1c(C(=O)N3CCc4ccccc4C3)noc1-2`, the Potency entry was “inactive”.
With `Brc1cccc[n+]1Cc1cccc(C[n+]2ccccc2Br)c1`, the Potency result is “inactive”.
For `Cc1cc(NC(=O)Nc2c[nH]c(=O)[nH]c2=O)ccc1Br`, the Potency result was “inactive”.
As for `O=S(=O)(c1cccc(C(F)(F)F)c1)N1CCN(c2nc(-c3cccs3)nc3ccccc23)CC1`, the entry is “inactive”; as for `CC1(C)C=Cc2c(ccc3c2OC[C@@H](c2ccc(O)cc2O)C3)O1`, 11.2 µM (active); as for `COc1cc2c(=O)c(S(=O)(=O)c3ccc(C(C)C)cc3)cn(Cc3ccccc3C)c2cc1OC`, “inactive”.
For `Cc1nc2ccc(NC(=O)C3CCCCC3)cc2s1`, the Potency entry was “inactive”.
With `COc1ccc(COC(=O)c2n[nH]c3ccccc23)cc1F`, the Potency is 14.1 µM (active).
Regarding `O=C(Nc1ccc2nccnc2c1)c1ccco1`, the Potency is 10 µM (active).
On to `Cc1sc2ncn(CC(=O)N3CCN(c4ccc(F)cc4)CC3)c(=O)c2c1S(=O)(=O)N1CCN(c2ncccn2)CC1`, for which the Potency result was “inactive”.
Turning to `OCCNc1ncnc2oc(-c3ccco3)c(-c3ccco3)c12`, the Potency entry was “inactive”.
Turning to `COc1cc(C(=O)Nc2ccc(-n3c(C)nc4ccccc4c3=O)cc2)cc(OC)c1OC`, the Potency entry was “inactive”.
`CCOc1ccc(C(O)Cc2nc3ccccc3n2C)cc1` (stereo not given): the Potency was 12.6 µM (active).
With `COc1ccccc1C(=O)NCCC(=O)NC1=NCCS1`, the Potency result is “inactive”.
To `COc1ccc(-c2onc3ccc(C(C)=O)cc23)cc1` belongs 8.91 µM (active); to `CC(C)C[C@H](NC(=O)NCCc1ccc(Cl)cc1)C(=O)O`, “inactive”; to `CCc1ccc(NC(=O)N[C@H](C(=O)O)C(C)CC)cc1` (stereo not given in full), “inactive”.
Turning to `CCn1c(=O)n(CC)c2cc(N3CCCC3)c(NC(=O)c3ccccc3Br)cc21`, the Potency entry is “inactive”.
As for `COc1ccc(NC(=O)Cn2c(=O)n(Cc3ccc(C(=O)NCc4ccccc4Cl)cc3)c(=O)c3ccccc32)cc1`, the Potency entry is “inactive”.
With `CC(=O)Nc1cccc(NC(=O)CSc2nccn2Cc2ccc(F)cc2)c1`, the Potency entry was “inactive”.
In the case of `O=C(NCc1ccccn1)c1cc(-c2ccccc2Cl)on1`, the Potency is 10 µM (active).
To `COc1ccc(S(=O)(=O)NCCSc2nnnn2-c2ccccc2)cc1` belongs “inactive”.
As for `CC(=O)c1ccc(NC(=O)COc2ccccc2-c2nc(-c3ccccc3)no2)cc1`, the Potency entry is “inactive”.
As for `O=C(Nc1ccccn1)C1CCN(S(=O)(=O)c2ccc3c(c2)OCCO3)CC1`, the entry is “inactive”; as for `CCCCN1CC(c2nc3ccccc3n2CCCCOc2ccc(C)cc2C)CC1=O` (stereo not given), “inactive”.
Regarding `CCOC(=O)C(Cc1ccccc1)NC(=O)CCc1c(C)nc2c(c(C)nn2-c2ccc(C)c(C)c2)c1C` (stereo not given), the Potency entry is “inactive”.
As for `COc1ccc(Cl)cc1S(=O)(=O)Nc1cccc(C(=O)O)c1`, the Potency entry was “inactive”.
Turning to `CSc1ccc(CCNC(=O)c2cnn(-c3ccccc3)c2-n2cccc2)cc1`, the Potency entry was “inactive”.
As for `Cc1nc(NC(=O)C23CCC(C)(C(=O)O2)C3(C)C)sc1C` (stereo not given), the entry is “inactive”.
Turning to `CN(C)CCCn1c(-c2ccc(Cl)cc2)csc1=Nc1ccccc1`, the Potency entry is “inactive”.
Consider `O=C(Nc1cccc(F)c1)NC1CCCCCCC1`, for which the Potency was 3.55 µM (active).
`COc1ccc(CCN2C(=O)CC(N3CCC(C(N)=O)CC3)C2=O)cc1OC` (stereo not given): the Potency entry is “inactive”.
Take `O=C(COc1ccccc1F)OCc1cc(=O)n2nc(C3CCCCC3)sc2n1`: the Potency result was “inactive”.
With `O=C(NC1CCCC1)c1cc(-c2ccccc2)on1`, the Potency entry was “inactive”.
With `O=C(Nc1ccccc1C(F)(F)F)c1nc(S(=O)(=O)Cc2ccccc2F)ncc1Cl`, the Potency entry is “inactive”.
Turning to `CCOc1ccc(NC(=O)Nc2ccc(N(C)C(C)=O)cc2)cc1`, the Potency entry is “inactive”.
Regarding `OCC(O)C(O)C(O)C(O)C=Nc1ccc(/C=C/c2ccnc3ccccc23)cc1` (stereo not given), the Potency entry was “inactive”.
Regarding `O=C(NCc1ccc(Cl)cc1)C1CCN(S(=O)(=O)c2cccs2)CC1`, the Potency result was “inactive”.
As for `COc1ccc2c(c1OC)C(=O)N(c1ccc(O)cc1)C2`, the Potency was 4.47 µM (active).
Turning to `CCCCOC(=O)CSc1ncnc2sc3c(c12)CCC(C)C3` (stereo not given), the Potency entry was “inactive”.
To `Cc1ccccc1NC(=O)Cn1c(=O)n(CC2CCC(C(=O)NCCc3ccccc3)CC2)c(=O)c2ccccc21` (stereo not given) belongs “inactive”.
On to `C=CCNC(=O)c1ccc2nc(-c3ccco3)c(-c3ccco3)nc2c1`, for which the Potency entry was “inactive”.
As for `Cc1ccc(NC(=O)Nc2cccnc2)cc1`, the Potency is 12.6 µM (active).
As for `CC(=O)Nc1ccc(S(=O)(=O)N2CCN(c3ccccc3)CC2)cc1`, the entry is “inactive”.
To `COc1ccc(NC(=O)COC(=O)c2n[nH]c3ccccc23)c(OC)c1` belongs “inactive”; to `Cc1nc(COc2cccc(Cl)c2)sc1C(=O)/C=C/N(C)C`, “inactive”.
Regarding `Fc1ccccc1COc1cccc2cccnc12`, the Potency is 7.94 µM (active).
As for `CCc1ccccc1NS(=O)(=O)c1ccc2nc(-c3ccccc3)[nH]c2c1`, the entry is “inactive”; as for `Cn1cccc1C(=O)OCC(=O)NCCc1ccccc1`, “inactive”.
For the molecule `Cc1cccc(NC(=O)COC(=O)c2ccccc2OCc2cccc(Br)c2)c1`, the Potency entry was “inactive”.
Turning to `CCOc1ncccc1C(=O)Nc1ccc2c(c1)OCCO2`, the Potency entry is “inactive”.
Turning to `COc1ccc(CCNc2ncnc3onc(-c4ccc(Cl)cc4)c23)c(OC)c1`, the Potency entry is “inactive”.
Regarding `CCn1cc2nc(SCc3cccc(F)c3)n(CCc3ccccc3)c(=O)c2n1`, the Potency entry is “inactive”.
As for `COc1cccc(C(=O)Nc2ccc3nc4n(c(=O)c3c2)CCCCC4)c1`, the figure is 4.47 µM (active).
As for `CC(Nc1ccc(-c2nc(-c3ccco3)no2)cc1[N+](=O)[O-])c1ccccc1` (stereo not given), the entry is “inactive”; as for `COc1ccc(C(=O)OCC(=O)c2ccc(Cl)s2)c(OC)c1OC`, “inactive”; as for `Cc1ccc(-c2cc(-c3coc4ccccc4c3=O)c3c(n2)-c2cc(Cl)ccc2OC3)cc1`, “inactive”.
As for `Cc1cc(C(=O)Nc2nnc(C3CC3)s2)c(C)s1`, the figure is 3.55 µM (active).
Turning to `Cc1ccc(-n2nnnc2CNC(=O)c2ccccc2C)cc1C`, the Potency entry is “inactive”.
Turning to `CSc1cccc(NC(=O)CN2C(=O)CCc3cc(S(=O)(=O)N4CCCCC4)ccc32)c1`, the Potency entry is “inactive”.
For the molecule `CC(=O)Nc1cccc(-c2cnc3ccccc3n2)c1`, the Potency was 3.98 µM (active).
`COc1ccccc1-c1sc2ccccc2c1-c1ccc(C(C)=O)cc1`: the Potency result is “inactive”.
In the case of `CNc1ccc(-c2nc(-c3ccccc3C)no2)cc1[N+](=O)[O-]`, the Potency result was “inactive”.
With `OC(CBr)C[n+]1cccc2cc(Br)ccc21` (stereo not given), the Potency result was “inactive”.
As for `CC(C)=C1SC(N2CCN(c3ccc(C)c(Cl)c3)CC2)=NC1=O`, the Potency entry was “inactive”.
As to `Cc1cccc(NC(=O)CSc2nnc(CCCCCNC(=O)OC(C)(C)C)o2)c1C`, the Potency entry was “inactive”.
Take `CC1=Nc2cc(C(=O)N3CCC(C)CC3)ccc2Sc2ccc(Cl)cc21`: the Potency entry was “inactive”.
As to `O=C(c1cnn2c1NC(=C1CC1)C=C2C(F)F)N1CCc2ccccc2C1`, the Potency result was “inactive”.
On to `CC(=O)Oc1ccc(C(=O)Nc2nccs2)cc1`, for which the Potency was 11.2 µM (active).
To `CCc1ccccc1NC(=O)Cc1ccc(NC(=O)N2CCCCc3ccccc32)cc1` belongs “inactive”.
Regarding `COc1ccc(OCc2n[nH]c(=S)n2N)cc1`, the Potency entry is “inactive”.
Consider `Clc1ccc(Cc2nnc(-c3cccs3)o2)cc1`, for which the Potency was 11.2 µM (active).
Take `CN(C(=O)C1CCOC1)c1nnc(-c2cccnc2)s1` (stereo not given): the Potency result was “inactive”.
For the molecule `c1csc(-c2nnc(COc3ncnc4sccc34)o2)c1`, the Potency result was “inactive”.
For the molecule `COc1ccc(S(=O)(=O)NCc2cccn2Cc2cccc(C)c2)cc1Cl`, the Potency entry was “inactive”.
Consider `CC(C)=CCc1c(O)c(CC=C(C)C)c2occ(-c3ccc(O)cc3)c(=O)c2c1O`, for which the Potency entry is “inactive”.
As for `CN(Cc1ccccc1)c1ncnc2onc(-c3ccc(F)cc3)c12`, the entry is “inactive”.
`Cc1cccc(-c2noc(CCC(=O)NC3CCCC3)n2)c1`: the Potency entry is “inactive”.
As for `COc1ccc(-c2[nH]c3c(c2-c2c(-n4cccc4)n(C)c(=O)n(C)c2=O)c(=O)n(C)c(=O)n3C)cc1`, the entry is “inactive”; as for `O=C(NCCc1cccc(F)c1)C1CCCN(c2nc3ccccc3s2)C1` (stereo not given), “inactive”; as for `O=C1Oc2ccccc2C(=O)/C1=C/c1ccccc1O`, “inactive”.
To `CC1(C)CC(=O)C=C(c2ccc(COC(=O)c3cc(F)cc(F)c3)cc2)C1=O` belongs “inactive”.
In the case of `Cc1cc(OC(C)C(=O)Nc2sc3c(c2C(N)=O)CCCC3)ccc1Cl` (stereo not given), the Potency entry was “inactive”.
As for `CC(C)(C(=O)NO)c1ccccc1`, the Potency entry was “inactive”.
